The results in this text go back to publication PMC4336329 (PLoS ONE, 2015).

SMILES strings stand for the structures. The campaign covered roughly 310,000 compounds. About 14,000 (4.5%) showed an effect of 50% or more. Effects have a minus sign here. This excerpt belongs to a sample that is enriched for strong results.
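Further: peak tail current of the secondary pulse compared with the same well before compound.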

The target in the assay is human ether-à-go-go-related gene (hERG) potassium channel (human, UniProt Q12809). Put plainly: primary screen, population patch clamp on CHO cells stably expressing hERG; higher = less effect of the substance.
Chain of human ether-à-go-go-related gene (hERG) potassium channel (Q12809 whole entry, looked up): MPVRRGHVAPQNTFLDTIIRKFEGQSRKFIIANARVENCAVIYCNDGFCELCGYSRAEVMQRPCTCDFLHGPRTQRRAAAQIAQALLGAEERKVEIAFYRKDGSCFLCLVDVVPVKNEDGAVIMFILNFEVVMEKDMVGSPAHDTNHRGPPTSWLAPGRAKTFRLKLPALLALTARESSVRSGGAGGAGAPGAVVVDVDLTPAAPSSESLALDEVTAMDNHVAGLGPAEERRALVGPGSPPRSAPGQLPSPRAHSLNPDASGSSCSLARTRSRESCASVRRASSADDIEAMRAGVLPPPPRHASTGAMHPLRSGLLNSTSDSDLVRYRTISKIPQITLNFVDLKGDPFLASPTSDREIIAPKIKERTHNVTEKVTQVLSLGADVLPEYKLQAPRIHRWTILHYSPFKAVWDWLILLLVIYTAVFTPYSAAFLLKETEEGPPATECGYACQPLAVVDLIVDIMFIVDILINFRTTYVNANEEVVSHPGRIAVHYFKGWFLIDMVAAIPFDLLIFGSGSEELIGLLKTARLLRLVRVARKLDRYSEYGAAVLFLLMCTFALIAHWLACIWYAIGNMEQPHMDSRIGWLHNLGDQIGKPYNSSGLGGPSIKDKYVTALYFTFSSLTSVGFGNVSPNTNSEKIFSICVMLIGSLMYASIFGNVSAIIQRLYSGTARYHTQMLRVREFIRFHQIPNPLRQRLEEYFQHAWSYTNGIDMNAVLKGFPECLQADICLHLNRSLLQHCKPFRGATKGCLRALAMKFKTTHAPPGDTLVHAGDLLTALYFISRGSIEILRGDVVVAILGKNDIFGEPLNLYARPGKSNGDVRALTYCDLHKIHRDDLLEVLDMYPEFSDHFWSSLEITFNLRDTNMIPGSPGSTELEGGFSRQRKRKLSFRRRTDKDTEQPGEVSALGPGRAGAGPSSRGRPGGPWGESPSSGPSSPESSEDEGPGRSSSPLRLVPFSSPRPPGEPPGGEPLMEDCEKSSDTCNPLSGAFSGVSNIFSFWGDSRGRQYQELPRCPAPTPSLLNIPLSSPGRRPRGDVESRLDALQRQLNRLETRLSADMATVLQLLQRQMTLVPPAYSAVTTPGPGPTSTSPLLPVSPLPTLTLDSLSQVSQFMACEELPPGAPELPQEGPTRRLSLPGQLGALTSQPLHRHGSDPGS
For `CN=C(Nc1cc(C)nn1-c1ccccc1)c1ccc(F)cc1`, the “hERG current change (%, negative = inhibition) at 10uM” value is listed as -9.94%.
The value for `COC(=O)CSc1nnc(CNC(=O)c2ccc(S(=O)(=O)N3CCOCC3)cc2)n1C` was 23.7%; that for `Cc1cc([N+](=O)[O-])nn1CC(=O)Nc1ccccn1` was 5.51%.
Turning to `CCn1c(SCC(=O)Nc2ccccc2C)nc2nc3c(cc2c1=O)COC(C)(C)C3`, the “hERG current change (%, negative = inhibition) at 10uM” value is reported as -21.4%.
For `CC(C)CC(c1nnnn1Cc1cccs1)N1CCN(c2nc3ccccc3s2)CC1` (stereo not shown) the value was 0.473%; for `O=C(N/N=C/c1cccnc1)c1ccccc1OCc1cccc(Br)c1`, -17.1%.
As for `COc1ccccc1CN(C)C(=O)c1cc(C)nc2ccccc12`, the “hERG current change (%, negative = inhibition) at 10uM” value is -65.1%.
As to `Cc1cc(C)c(C(CC(=O)c2cccs2)C(C#N)C#N)c(C)c1` (stereo not shown), the “hERG current change (%, negative = inhibition) at 10uM” value is -23.9%.
With `CCN(CC(=O)Nc1ccc(NC(C)=O)cc1)C(=O)CC1OC(=O)c2ccccc21` (stereo not shown), the “hERG current change (%, negative = inhibition) at 10uM” value is on record as 5.6%.
For `Cc1onc(-c2c(Cl)cccc2Cl)c1NC(=O)NNc1ccccn1` the value was -11.7%; for `CCCCc1ccc(NC(=O)CSc2nc(=O)n(CCN(CC)CC)c3c2CCCC3)cc1`, -66.7%; for `CCN1CCN(c2cc(C)c3cc(NC(=O)c4ccc5c(c4)OCO5)ccc3n2)CC1`, -38.6%.
As for `CCOC(=O)C1=C2SCCN2C(=O)C(C#N)C1(C)C` (stereo not shown), the “hERG current change (%, negative = inhibition) at 10uM” value came to 7.34%.
For `C/C(=N\OCc1ccc(C#N)cc1)c1ccc(S(=O)(=O)N(C)C)cc1` the value was -52.7%.
For `CC(C)C[C@H]1CN=C(Nc2ccccc2)N1CC1CCC1` the value was -30.2%; for `CN(C)c1ccc(/C=C/C=C/c2sc3ccccc3[n+]2C)cc1.[O-][Cl+3]([O-])([O-])[O-]`, -42.6%; for `COc1cccc(C(=O)/C=C/Nc2ccc(S(=O)(=O)Nc3nc(C)cc(C)n3)cc2)c1`, -1.4%.
Take `O=C(Nc1cccc(F)c1)C1CCCCC1`: the “hERG current change (%, negative = inhibition) at 10uM” value is given as -9.22%.
The value for `Cc1ccc2nsnc2c1S(=O)(=O)Nc1cccc2nsnc12` was -0.692%; that for `COc1cc(/C=N/Nc2ccccn2)ccc1OCC(C)C` was 27.5%.
The value for `COc1ccc(CCNc2cc(-c3ccccc3)nc3ncnn23)cc1` was -2.18%; that for `CCc1ccc2c(COC(=O)C3CSC4(C)CCC(=O)N34)cc(=O)oc2c1` (stereo not shown) was -61.1%; that for `COc1cc2c(cc1OC)CN(C(=O)C(C)(C)C)CC2` was 17.6%.
For `COc1ccc(N2CCN(C3CCCN(S(=O)(=O)c4ccccc4)C3)CC2)cc1` (stereo not shown) the value was -31.1%; for `CN(C)CCCn1c(=O)n(Cc2ccco2)c(=O)c2c3c(sc21)CCCCC3`, -71.1%.
On to `O=c1[nH]c2c(c(=O)[nH]1)CCC2`, for which the “hERG current change (%, negative = inhibition) at 10uM” value is on record as 17.7%.
The value for `CCOC(=O)Cc1cc(C)[nH]c1C(=O)OCC` was -5.81%; that for `Cc1[nH]c2ccccc2c1C(=O)CN1CCN(C/C=C/c2ccccc2)CC1` was -73.4%.
For `COC(=O)C1CCN(Cc2ccc(OCCCN3CCN(c4ccc([N+](=O)[O-])cc4)CC3)cc2)CC1` the value was -73.7%.
With `CC(C)N(Cc1ccccc1)C(=O)C1CCCN(c2ncnc3c2nc2n3CCCCC2)C1` (stereo not shown), the “hERG current change (%, negative = inhibition) at 10uM” value stood at -44.3%.
For `COc1ccc2cc(OCC(=O)NNC(=O)Nc3ccc(C(C)=O)cc3)ccc2c1`, the “hERG current change (%, negative = inhibition) at 10uM” value worked out at 9.54%.
For `CCCCNC(=O)c1ccc2c(c1)ncn2C1CCCC1` the value was -16.7%.
The value for `Cc1sc(NC(=O)CSc2nnc(C(C)C)n2C)c(C#N)c1C` was -1.79%; that for `O=C(OCc1c(F)cccc1Cl)c1cnc2ccccc2n1` was 17.6%.
For `Cc1ccc(-n2nc3c(=O)n(CC(=O)NCc4ccc(C)o4)nc(C)c3c2C)cc1` the value was 13.1%; for `NC(=O)C1(N2CCCCC2)CCN(Cc2ccccc2)CC1`, 2.53%.
Take `c1coc(C2Nc3ccccc3C3OCCC23)c1` (stereo not shown): the “hERG current change (%, negative = inhibition) at 10uM” value is reported as 6.63%.
For `CC1(C)Cc2c(cnn2-c2cccc(F)c2)C(NC(=O)CCc2cnccn2)C1` (stereo not shown) the value was -28.4%; for `COc1ccc(CCNC(=O)C2CC3Cn4c(nc5ccccc54)C3N2c2ccccc2)cc1` (stereo not shown), -7.57%; for `O=C(O)C(=O)O.O=[N+]([O-])c1ccc(S(=O)(=O)N2CCN(C3CCN(Cc4ccccc4)CC3)CC2)cc1`, -78.2%.
For `Cc1ccc(OCC(O)Cn2c(=N)n(Cc3ccccc3)c3ccccc32)cc1.Cl` (stereo not shown) the value was -81.6%; for `COc1cccc(/C=C(\CC(=O)O)c2nc3ccccc3s2)c1`, 11.6%.
For `C=CCOC(=O)C1=C[C@H](c2cn(C(C)=O)c3ccccc23)C[C@H](OCc2ccc(CO)cc2)O1` the value was -9.82%; for `CCN(CC)CCNC(=O)c1cc(-c2ccc(Br)s2)nc2ccccc12`, -9.2%.
On to `S=c1[nH]cc(-c2ccccc2)n1-c1ccccc1Cl`, for which the “hERG current change (%, negative = inhibition) at 10uM” value is given as 9.61%.
The value for `[N-]=C=C1C(=S)NC(=O)[C@H]([n+]2ccccc2)[C@H]1c1ccc(Cl)cc1` was 15.9%; that for `Cc1cccc(CS(=O)(=O)Cc2ccc(C(=O)O)o2)c1` was 16.5%; that for `O=C(NCc1ccc(OC(F)(F)F)cc1)C1CC(c2ccccc2[N+](=O)[O-])=NO1` (stereo not shown) was -68.3%.
As to `CC(NC(=O)CCn1nc(-c2ccc(Cl)cc2)ccc1=O)c1ccccc1` (stereo not shown), the “hERG current change (%, negative = inhibition) at 10uM” value is recorded as -60.6%.
For `NNC(=O)c1ccc(COCC(F)(F)C(F)F)cc1` the value was 14.5%; for `O=C(CN1CCN(Cc2ccccc2Cl)CC1)N/N=C/c1cccs1`, -20.4%; for `COc1ccc(-c2[nH]ncc2CN2CCN(c3ccc(F)cc3)CC2)cc1`, -45.7%.
The value for `O=C(c1noc2c1CCCC2)N1CCCCC1` was -0.65%.
For `Cc1ccccc1CN1CCC(n2nccc2NC(=O)CCOc2ccccc2)CC1` the value was -44.9%.
As to `CC1Nc2ncnc(N3CCN(c4ccccn4)CC3)c2N(Cc2ccccc2)C1=O.O=C(O)C(F)(F)F` (stereo not shown), the “hERG current change (%, negative = inhibition) at 10uM” value is -19.8%.
The value for `COc1ccccc1C1C2=C(CCCC2=O)N(CC(=O)O)C2=C1C(=O)CCC2` was 15.9%; that for `CCC(C)(C)c1ccc(OCCCC[n+]2ccc(C)cc2)c(C(C)(C)CC)c1.[Br-]` was -75.7%.
For `O=C(NCCN1CCOCC1)c1ccc(CS(=O)(=O)c2ccc(Br)cc2)o1` the value was -2.9%.
